# Most compounds without a hit are left out; they make up all but 6.8% or so of the library.
# Pf Dd2 inh: P. falciparum Dd2 growth inhibitors, primary screen, SYBR Green fluorescence, single dose replicates; 72 h; stronger effect = lower value; activity change, % at 10 µM; 94,000 compounds, 2.3% hits; AID 1159554, 2015; in the data active = activity change below about -80%; inconclusive = no clear call, values can overlap the other calls
# T cruzi growth-1: T. cruzi intracellular proliferation inhibitors, primary screen, cell-based, beta-gal Tulahuen parasites, NIH3T3 host, luminescence | 77,000 compounds, 5.9% hits | T. cruzi beta-gal in NIH3T3, GalScreen luminescence, 90 h | inhibition, % at 8.34 µM;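 active = mean inhibition above about 93%, with at least 55% of replicates each passing it, limit read from the data, passing the limit was not always enough; inconclusive = only one of those two conditions holds; inactive = neither condition holds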
# C diff growth: C. difficile growth inhibitors, primary screen, HTS | Clostridium difficile clinical isolate growth, OD600, 24 h; stronger effect = lower value | growth activity, negative = inhibition, % at 16 µg/mL (by protocol) | 86,000 compounds, 0.25% hits | AID 1259249, 2017;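 active = mean growth activity at or below -80% and every replicate also at or below -80%; inconclusive = mean at or below -80% but some replicate above -80%; inactive = mean growth activity above -80%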;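 note: 0% = DMSO wells and -100% = levofloxacin 16 µg/mL wells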
# T cruzi growth-2: T. cruzi intracellular proliferation inhibitors, confirmation, cell-based, NIH3T3 host, beta-gal parasite, luminescence, cherry-pick; inhibition, % at 8.35 µM; T. cruzi beta-gal in NIH3T3, GalScreen luminescence, 90 h; 5,600 compounds, 72% hits; shares compounds with T cruzi growth-1; AID 651739, 2012;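 active = mean replicate inhibition above about 95% and at least 55% of replicates individually reaching it, limit read from the data; inconclusive = only one of the two criteria is met; inactive = neither criterion is met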
# T cruzi growth-3: inhibitors of intracellular T. cruzi replication, confirmation, NIH3T3 host cells, beta-gal parasites, cherry-pick, set 2; shares compounds with T cruzi growth-1; T. cruzi beta-gal in NIH3T3, GalScreen luminescence, 90 h; inhibition, % at 2.09 µM; 5,600 compounds, 21% hits;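 active = mean inhibition above about 95%, with at least 55% of replicates also reaching it, limit read from the data; inconclusive = meets just one of the two conditions; inactive = meets neither condition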;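 note: plate controls were neutral control median for no effect and positive control median for full effect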
# 3T3 cytotox: cytotoxicity in mouse NIH/3T3 fibroblasts, confirmation, cytotoxicity control for T. cruzi proliferation inhibitor project, cell-based, cherry-pick, single point; shares compounds with T cruzi growth-1; NIH/3T3 viability, CellTiter-Glo ATP luminescence, 90 h; cytotoxicity (signal decrease), % at 8.35 µM; 5,600 compounds, 14% hits; AID 651742, 2012;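 active = mean signal decrease across replicates above about 35% based on untreated-well scatter, with enough replicates individually passing, limit read from the data; inconclusive = no rule stated though some were filed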;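 note: 0% = median of neutral control wells and 100% = median of positive control wells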
# 3T3 cytotox 2: NIH/3T3 fibroblast cytotoxicity, confirmation, cytotoxicity control, cell-based, cherry-pick, single point, set 2; shares compounds with T cruzi growth-1; NIH/3T3 viability, CellTiter-Glo ATP luminescence, 90 h; inhibition, % at 24.9 µM; 5,600 compounds, 56% hits; AID 651744, 2012;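 active = mean loss of cell viability signal at or above a set limit, and enough replicates individually reaching it; inconclusive = meets only the mean limit or only the replicate share; inactive = meets neither condition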;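 note: 0% = median of neutral control wells and 100% = median of positive control wells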
# Numbers without * were called inactive; u = inconclusive; x = not tested or not shown.
SMILES,Pf Dd2 inh,T cruzi growth-1,C diff growth,T cruzi growth-2,T cruzi growth-3,3T3 cytotox,3T3 cytotox 2
CN1CCN(C(=O)CN=[N+]=[N-])CC1,x,x,-7,x,x,x,x
N#Cc1cccc(-c2ccc([C@H]3[C@@H](CO)N4CCCCN(C(=O)Cc5ccccc5)C[C@H]34)cc2)c1,6,109*,2,111*,81,19,56*
N#Cc1ccc(-c2ccc([C@H]3[C@@H](CO)N4CCCCN(C(=O)Cc5ccccc5)C[C@@H]34)cc2)cc1,29,81,-6,x,x,x,x
O=C(Cc1ccccc1)N1CCCCN2[C@H](CO)[C@@H](c3ccc(-c4ccccc4)cc3)[C@H]2C1,0,100*,58,u,36,11,105*
C/C=C/c1ccc([C@@H]2[C@@H](CO)N3CCCCN(C(=O)Cc4cccnc4)C[C@H]23)cc1,16,52,-3,x,x,x,x
COc1ccc(C#Cc2ccc([C@@H]3[C@@H](CO)N4CCCCN(C(=O)Cc5ccccc5)C[C@H]34)cc2)cc1,-32,76,6,x,x,x,x
CC=Cc1ccc2n(c1=O)C[C@H]1[C@H](CO)[C@@H](C(=O)OC)[C@@H]2N1S(=O)(=O)c1cccc(C)c1 (mixture of isomers),x,107*,-1,102*,3,0,3
O=C(Cc1ccccn1)N1CCCCN2[C@H](C1)[C@H](c1ccc(Br)cc1)[C@@H]2CO,22,2,3,x,x,x,x
O=C(Cc1ccccn1)N1CCCCN2[C@H](CO)[C@H](c3ccc(-c4ccccc4)cc3)[C@H]2C1,-13,41,-11,x,x,x,x
Cc1cccc(S(=O)(=O)N2[C@@H]3c4ccc(-c5cccc(F)c5)c(=O)n4C[C@H]2[C@H](CO)[C@H]3C(=O)O)c1,-4,6,0,x,x,x,x
CC=Cc1ccc2n(c1=O)C[C@@H]1[C@@H](CO)[C@H](C(=O)OC)[C@H]2N1CC1CC1 (mixture of isomers),3,4,-5,x,x,x,x
CN(C)C(=O)[C@H]1[C@H](CO)[C@H]2Cn3c(cccc3=O)[C@@H]1N2CC1CC1,7,82,-4,x,x,x,x
O=C(Cc1cccnc1)N1CCCCN2[C@H](C1)[C@H](c1ccc(/C=C/c3ccccc3)cc1)[C@@H]2CO,-10,94,-6,x,x,x,x
CN(C)CC#Cc1ccc([C@@H]2[C@@H](CO)N3CCCCN(C(=O)Cc4ccccn4)C[C@@H]23)cc1,-4,91,1,x,x,x,x
O=C1CNC[C@H]2[C@@H](c3ccc(Br)cc3)[C@H](CO)N12,-27,x,19,x,x,x,x
N#Cc1ccc(-c2ccc([C@H]3[C@@H](CO)N4CCCCN(C(=O)Cc5ccccc5)C[C@H]34)cc2)cc1,-21,80,5,x,x,x,x
CN(C)C(=O)[C@@H]1[C@@H](CO)[C@@H]2Cn3c(cccc3=O)[C@H]1N2CC1CC1,10,48,-4,x,x,x,x
O=C(Cc1ccccn1)N1CCCCN2[C@@H](CO)[C@@H](c3ccc(-c4ccccc4)cc3)[C@@H]2C1,-21,113*,1,u,68,-9,15
COc1ccc(C#Cc2ccc([C@@H]3[C@H]4CN(C(=O)Cc5ccccc5)CCCCN4[C@H]3CO)cc2)cc1,-46,99*,0,93,103*,3,105*
COC(=O)[C@@H]1[C@@H](CO)[C@@H]2Cn3c(ccc(-c4cccc(C(=O)N(C)C)c4)c3=O)[C@H]1N2CC1CC1,41,x,-1,x,x,x,x
COC(=O)[C@H]1[C@H](CO)[C@H]2Cn3c(ccc(C4=CCCCC4)c3=O)[C@@H]1N2Cc1ccccn1,8,101*,0,-20,-4,-4,4

# Screening results: PubChem, Broad Institute
